# Records with an inconclusive call do not appear. Where a call stands in place of a potency, no number is given. Unmarked numbers belong to inactive results. Active and inactive are the calls of the source. The call rests on the fitted dose curve.
# Molecular target: 5-hydroxytryptamine receptor 2A (Homo sapiens) (UniProt P28223)
# Test: 5-hydroxytryptamine receptor 2A (HTR2A) small molecule agonists, cell-based qHTS assay (AID 1963587); further: nearly all actives have a fitted effect of over 30% in size
# Conditions: HTR2A-CHO cells, calcium flux fluorescence, agonist mode; series mostly up to 76.8 µM
# Method in brief: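 CHO cells stably expressing human HTR2A, plated 18 h, loaded with calcium dye 1 h at 37 C. Agonist mode: compounds added and intracellular calcium fluorescence recorded kinetically for 2 min at 1 sec intervals.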
# Potency means the concentration at half of the fitted maximal effect.
# Chain of 5-hydroxytryptamine receptor 2A (Homo sapiens) (P28223 whole entry, looked up): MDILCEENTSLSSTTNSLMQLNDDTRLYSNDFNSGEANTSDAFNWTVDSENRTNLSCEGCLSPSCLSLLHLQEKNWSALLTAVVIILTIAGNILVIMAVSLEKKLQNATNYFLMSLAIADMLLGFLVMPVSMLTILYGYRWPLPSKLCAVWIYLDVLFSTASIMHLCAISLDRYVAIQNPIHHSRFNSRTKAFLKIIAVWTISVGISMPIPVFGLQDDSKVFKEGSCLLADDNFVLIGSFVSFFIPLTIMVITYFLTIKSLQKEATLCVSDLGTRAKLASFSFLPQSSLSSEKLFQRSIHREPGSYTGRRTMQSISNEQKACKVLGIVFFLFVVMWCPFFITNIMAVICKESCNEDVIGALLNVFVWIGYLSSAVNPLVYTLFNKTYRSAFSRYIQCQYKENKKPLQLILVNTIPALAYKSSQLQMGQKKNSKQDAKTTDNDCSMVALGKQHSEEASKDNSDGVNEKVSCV
SMILES,Potency,activation
CC1(c2ccc(Oc3ccccc3)cc2)OC(=O)N(Nc2ccccc2)C1=O (stereo not given),inactive,
Oc1cc(Cl)cc(Cl)c1,inactive,
C=CC(=O)NCNC(=O)C=C,inactive,
COc1ccc(C(c2ccc(OC)cc2)C(Cl)(Cl)Cl)cc1,inactive,
CC(C)N(C(=O)COc1nnc(C(F)(F)F)s1)c1ccc(F)cc1,inactive,
CCC(CC)(CNC(=O)CCCO)c1cccc(OC)c1,inactive,
Oc1cccc(Cl)c1,inactive,
CCOP(=S)(OCC)Oc1ccc(S(C)=O)cc1 (stereo not given),inactive,
O=c1[nH]c2ccccc2o1,inactive,
CN1C(=S)CN=C(c2ccccc2)c2cc(Cl)ccc21,inactive,
C=C(C)[C@H]1CN[C@H](C(=O)O)[C@H]1CC(=O)O,inactive,
C[C@@H](N)[C@@H](O)c1ccccc1,inactive,
CC(C)(Cl)[N+](=O)[O-],inactive,
Cc1ccc2nc3sc(=O)sc3nc2c1,,-3.01% [at 15.9 µM]
CC1(C)CN=C(NN=C(/C=C/c2ccc(C(F)(F)F)cc2)/C=C/c2ccc(C(F)(F)F)cc2)NC1,inactive,
O=[N+]([O-])c1c(Cl)c(Cl)cc(Cl)c1Cl,inactive,
CCCCCCCCCCCCN(C)C,inactive,
CCCCN(CCCC)C(=S)[S-].CCCCN(CCCC)C(=S)[S-].[Zn+2],inactive,

SMILES,Potency,activation
CCN(CC)C(=S)[S-].CCN(CC)C(=S)[S-].[Zn+2],19.3 µM (active),
CC(Cc1ccc2c(c1)OCO2)NO (stereo not given),1.33 µM (active),
CS(=O)(=O)c1ccc(C(=O)C2C(=O)CCCC2=O)c(Cl)c1COCC(F)(F)F,inactive,
CCOP(=O)(OCC)Oc1cc(C)nc(C(C)C)n1,inactive,
CCOP(=S)(OCC)Oc1cc(C)nc(N(CC)CC)n1,inactive,
CNP(=O)(OC)Oc1ccc(C(C)(C)C)cc1Cl (stereo not given),inactive,
O=C1C(=O)c2cccc3cccc1c23,inactive,
N#Cc1cc(I)c(O)c(I)c1,inactive,
COC(=O)c1ccccc1S(=O)(=O)NC(=O)Nc1nc(C)nc(OC)n1,inactive,
c1csc(-c2ccc(-c3cccs3)s2)c1,inactive,
Cc1ccccc1OP(=O)(Oc1ccccc1C)Oc1ccccc1C,inactive,
CCOP(=S)(S)OCC,inactive,
CC(C)[C@H](C(=O)O[C@H](C#N)c1cccc(Oc2ccccc2)c1)c1ccc(Cl)cc1,inactive,
O=[N+]([O-])c1cccc2cccnc12,inactive,
Clc1cccc(SC2CCNCC2)n1,0.0849 µM (active),
CCCCC(CC)COC(=O)OOC(C)(C)C (stereo not given),inactive,
O=[N+]([O-])c1cc(C(F)(F)F)c(Cl)c([N+](=O)[O-])c1Cl,inactive,
